From PMC4336329 (PLoS ONE, 2015)
The campaign covered roughly 310,000 compounds. About 14,000 (4.5%) showed an effect of 50% or more. The effect is printed as a negative number. For the sample, strong results were picked, then their nearest neighbours and some compounds at random.

Target: human ether-à-go-go-related gene (hERG) potassium channel (human, UniProt Q12809)
Test: primary screen, population patch clamp on CHO cells stably expressing hERG; higher = less effect of the substance
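Note: peak tail current of the secondary pulse compared with the same well before compound.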

Sequence of human ether-à-go-go-related gene (hERG) potassium channel (Q12809 whole entry, looked up): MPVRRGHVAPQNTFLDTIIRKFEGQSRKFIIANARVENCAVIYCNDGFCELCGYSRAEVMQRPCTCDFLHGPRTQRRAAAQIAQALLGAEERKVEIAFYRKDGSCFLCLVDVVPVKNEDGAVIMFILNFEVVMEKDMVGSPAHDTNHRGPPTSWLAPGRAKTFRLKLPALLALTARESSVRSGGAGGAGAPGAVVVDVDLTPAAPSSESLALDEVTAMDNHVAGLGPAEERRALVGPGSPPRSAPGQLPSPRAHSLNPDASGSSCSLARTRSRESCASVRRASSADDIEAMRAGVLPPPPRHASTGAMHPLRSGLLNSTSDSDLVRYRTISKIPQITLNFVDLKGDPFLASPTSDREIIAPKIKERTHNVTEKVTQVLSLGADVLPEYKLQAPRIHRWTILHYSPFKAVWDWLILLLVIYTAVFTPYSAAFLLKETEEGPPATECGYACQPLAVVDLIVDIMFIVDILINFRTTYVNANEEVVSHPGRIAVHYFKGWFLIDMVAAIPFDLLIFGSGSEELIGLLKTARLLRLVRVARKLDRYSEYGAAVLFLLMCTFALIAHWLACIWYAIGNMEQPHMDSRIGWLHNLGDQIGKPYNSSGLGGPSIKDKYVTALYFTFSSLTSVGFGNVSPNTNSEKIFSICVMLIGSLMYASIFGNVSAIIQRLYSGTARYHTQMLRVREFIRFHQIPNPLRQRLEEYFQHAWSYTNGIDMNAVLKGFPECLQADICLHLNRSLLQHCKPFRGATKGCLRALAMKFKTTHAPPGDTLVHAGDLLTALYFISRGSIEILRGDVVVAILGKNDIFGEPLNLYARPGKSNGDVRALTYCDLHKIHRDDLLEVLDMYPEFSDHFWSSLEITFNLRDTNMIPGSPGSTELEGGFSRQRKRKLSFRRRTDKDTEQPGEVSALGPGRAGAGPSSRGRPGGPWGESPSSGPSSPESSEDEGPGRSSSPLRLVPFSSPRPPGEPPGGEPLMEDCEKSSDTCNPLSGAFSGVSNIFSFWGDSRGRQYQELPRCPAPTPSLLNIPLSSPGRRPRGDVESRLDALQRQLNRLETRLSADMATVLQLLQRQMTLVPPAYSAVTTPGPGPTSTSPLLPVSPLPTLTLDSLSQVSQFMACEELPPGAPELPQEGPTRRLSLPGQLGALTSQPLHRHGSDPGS

First: O=C1CC(N2CCC(c3nc4ccccc4o3)CC2)C(=O)N1c1ccc(Cl)c(C(F)(F)F)c1 (centres unmarked)
Second: CSc1ccc(S(=O)(=O)N2CCC(C(=O)Nc3ccccc3C(F)(F)F)CC2)cc1
The “hERG current change (%, negative = inhibition) at 10uM” value of the first is lower: 6.87% for the first, 7.69% for the second.

First: COC(=O)C1=C(C)N(c2cccc(C(C)=O)c2)C(=O)C1
Second: CC(=O)c1ccc(NC(=O)CSc2nnc(-c3ccncc3)n2C2CC2)cc1
The “hERG current change (%, negative = inhibition) at 10uM” value of the first is higher: 7.45% for the first, -5.46% for the second.

Going from `CC(C)OC(=O)/C(C#N)=C/c1cn(Cc2ccccc2)c2ccccc12` to `O=c1c2ccccc2nc2c3ccccc3c(NCc3cccnc3)nn12`, the “hERG current change (%, negative = inhibition) at 10uM” value falls from -6.73% to -25.5%.

Going from `COc1ccc(N(C(=O)CNC(=O)c2ccco2)C(C(=O)NC2CCCCC2)c2ccco2)cc1` (centres unmarked) to `COc1ccc(-n2nc(C(=O)NCC(=O)NC3CCCC(C)C3C)c3ccccc3c2=O)cc1` (centres unmarked), the “hERG current change (%, negative = inhibition) at 10uM” value falls from 8.58% to 8.55%.

Compared with `C=CCNc1nc2c(c(=O)[nH]c(=O)n2C)n1CCCCC`, `C=CCNC(=O)C1CC2Cn3c(nc4cc(C)c(C)cc43)C2N1C` (centres unmarked) is higher in “hERG current change (%, negative = inhibition) at 10uM” value: -12.1% for the first, -7.6% for the second.

Compared with `O=[N+]([O-])c1ccc2[nH]cc(S(=O)(=O)N3CCN(c4cccc(Cl)c4)CC3)c2c1`, `C=CCNC(=O)c1ccccc1NC(=O)C1CCN(S(=O)(=O)c2ccc(SC)cc2)CC1` is lower in “hERG current change (%, negative = inhibition) at 10uM” value: 16.3% for the first, -70% for the second.

Compared with `NC(=O)NC(=O)COC(=O)c1cccc(S(=O)(=O)N2CCCCCC2)c1`, `C=CCNC(=O)C1CCN(S(=O)(=O)c2ccccc2)CC1` is higher in “hERG current change (%, negative = inhibition) at 10uM” value: -21.4% for the first, -2.98% for the second.

Compared with `CCCNC(=O)C1CCN(S(=O)(=O)c2ccc(Br)cc2)CC1`, `C=CCNC(=O)C1CCN(S(=O)(=O)c2ccc(Br)cc2)CC1` is lower in “hERG current change (%, negative = inhibition) at 10uM” value: -1.78% for the first, -58.7% for the second.

Going from `C=CCNC(=O)c1ccccc1NS(=O)(=O)c1ccc(SC)cc1` to `O=C(Nc1ccccc1)c1ccc(Br)c(S(=O)(=O)Nc2ccccn2)c1`, the “hERG current change (%, negative = inhibition) at 10uM” value rises from -6.5% to 14.5%.

Going from `Nc1nc(N)nc(-c2cc(O)ccc2O)n1` to `NC(=O)c1noc(C(=O)N(CC(=O)NC2CCCC2)Cc2ccc3c(c2)OCO3)c1N`, the “hERG current change (%, negative = inhibition) at 10uM” value falls from 10.3% to -7.94%.

Going from `O=C(CSc1ccccc1)N(c1ccc(Br)cc1)c1nccs1` to `CCC(=O)N(CCc1ccccc1)Cc1cc2cccc(C)c2[nH]c1=O`, the “hERG current change (%, negative = inhibition) at 10uM” value falls from 10.8% to -14.4%.

First: COc1ccc2[nH]c(=O)c(CN(CCN(C)C)C(=O)NCc3ccccc3)cc2c1
Second: Cc1ccc2[nH]c(=O)c(CN(CCO)C(=O)NCc3ccccc3)cc2c1
The “hERG current change (%, negative = inhibition) at 10uM” value of the first is higher: 9.31% for the first, 7.55% for the second.

First: Cc1ccc2cc(CN(CCCN(C)C)C(=O)NCc3ccccc3)c(=O)[nH]c2c1C
Second: Cc1ccc2cc(CN(CCCN(C)C)C(=S)NCc3ccccc3)c(=O)[nH]c2c1C
The “hERG current change (%, negative = inhibition) at 10uM” value of the first is higher: -34.1% for the first, -50.3% for the second.

Compared with `Cc1cccc2cc(CN(CCCN(C)C)C(=S)NCCc3ccccc3)c(=O)[nH]c12`, `Cc1ccc(C)c2[nH]c(=O)c(CN(CCCN(C)C)C(=O)NCc3ccccc3)cc12` is higher in “hERG current change (%, negative = inhibition) at 10uM” value: -72% for the first, -52.2% for the second.

Compared with `Cc1cc(C)c2cc(CN(CCCN(C)C)C(=S)NCc3ccccc3)c(=O)[nH]c2c1`, `CCN(CC)CCCNC(=S)N(Cc1cccnc1)Cc1cc2cccc(C)c2[nH]c1=O` is higher in “hERG current change (%, negative = inhibition) at 10uM” value: -45.4% for the first, -1.68% for the second.

First: O=C(NC(=S)N1CCOCC1)c1ccc(F)cc1
Second: COCCNC(=S)Nc1ccc2nc(N3CCOCC3)cc(C)c2c1
The “hERG current change (%, negative = inhibition) at 10uM” value of the first is higher: 24.4% for the first, -0.507% for the second.

Going from `CC[C@H](C)[C@@H](C(=O)N1CCNCC1)n1cc([C@@H](N)CC(C)C)nn1.Cl` to `Cc1cc(N2CCN(C)CC2)nc2ccc(NC(=S)NCCC(C)C)cc12`, the “hERG current change (%, negative = inhibition) at 10uM” value falls from 11.9% to -51.2%.

First: COc1ccc(CC(=O)NC2CC(C)(C)NC(C)(C)C2)cc1OC.Cl
Second: Cc1cc2nc3n(c2cc1C)CC1CC(C(=O)NCC2CC2)N(C)C31 (centres unmarked)
The “hERG current change (%, negative = inhibition) at 10uM” value of the first is higher: 16.9% for the first, -1.83% for the second.

First: Cc1ccc(/C=C2\C(=O)Nc3ccccc32)o1
Second: CCOc1ccccc1-n1nnnc1SCC(=O)NCc1ccco1
The “hERG current change (%, negative = inhibition) at 10uM” value of the first is lower: 5.04% for the first, 5.25% for the second.

Going from `O=C(CSc1ccccc1)NCC1(N2CCOCC2)CCCCC1` to `Cc1ccccc1-n1nnnc1SCC(=O)NCC1(N2CCOCC2)CCCCC1`, the “hERG current change (%, negative = inhibition) at 10uM” value falls from -19% to -24.9%.

Compared with `CCOc1ccccc1-n1nnnc1SCC(=O)NCC1(N2CCOCC2)CCCCC1`, `COc1ccccc1-n1nnnc1SCC(=O)NCC1(N2CCOCC2)CCCCC1` is higher in “hERG current change (%, negative = inhibition) at 10uM” value: -67.7% for the first, -39.8% for the second.

First: Cc1cccc(-n2nnnc2SCC(=O)NCC2(N3CCOCC3)CCCCC2)c1C
Second: CC(C)Oc1ccc(CNC(=O)C2CCCN(S(=O)(=O)N3CCOCC3)C2)cc1 (centres unmarked)
The “hERG current change (%, negative = inhibition) at 10uM” value of the first is lower: -57.9% for the first, -20.8% for the second.

First: CC(=O)OCN(C#N)c1nc(N(C)C)nc(N(C)C)n1
Second: Cc1cc(N2CCOCC2)nc2ccc(NC(=S)NCCN(C)C)cc12
The “hERG current change (%, negative = inhibition) at 10uM” value of the first is lower: 5.8% for the first, 13.7% for the second.

Going from `Cc1nnc2ccc(-c3ccc(NS(=O)(=O)c4ccc(F)cc4F)cc3)nn12` to `Cc1cc(N2CCN(C)CC2)nc2ccc(NC(=S)NCCCN3CCc4ccccc4C3)cc12`, the “hERG current change (%, negative = inhibition) at 10uM” value falls from -25.2% to -26.5%.

Compared with `Cc1cc2nc3n(c2cc1C)CC1CC(C(=O)NCc2cccc(C(F)(F)F)c2)N(C)C31` (centres unmarked), `CN1C(C(=O)NCc2cccc(C(F)(F)F)c2)CC2Cn3c(nc4cc(Cl)c(Cl)cc43)C21` (centres unmarked) is lower in “hERG current change (%, negative = inhibition) at 10uM” value: -66.7% for the first, -73.6% for the second.

First: CN1C(C(=O)NCc2cccc(C(F)(F)F)c2)CC2Cn3c(nc4ccccc43)C21 (centres unmarked)
Second: CN1C(C(=O)NCc2cccc(C(F)(F)F)c2)CC2Cn3c(nc4cc5ccccc5cc43)C21 (centres unmarked)
The “hERG current change (%, negative = inhibition) at 10uM” value of the first is higher: -47.4% for the first, -63.1% for the second.

First: Cc1cc(C)c(C#N)c(N2CCSCC2)n1
Second: Cc1cc(N2CCOCC2)nc2ccc(NC(=S)NCCC(C)C)cc12
The “hERG current change (%, negative = inhibition) at 10uM” value of the first is higher: 4.36% for the first, -64.1% for the second.

First: CC(=O)N1CCc2cc(S(=O)(=O)NCCC(=O)NC3CCCc4ccccc43)ccc21 (centres unmarked)
Second: Cc1cc(N2CCOCC2)nc2ccc(NC(=S)N3CCN(Cc4ccccc4)CC3)cc12
The “hERG current change (%, negative = inhibition) at 10uM” value of the first is higher: 2.54% for the first, -33.6% for the second.

Going from `CCN(CC)CCNC(=S)Nc1ccc2nc(N3CCOCC3)cc(C)c2c1` to `CCN(CC)CCNC(=S)Nc1ccc2nc(N3CCN(C)CC3)cc(C)c2c1`, the “hERG current change (%, negative = inhibition) at 10uM” value falls from 11.7% to -1.04%.

For `Cc1cc(N2CCOCC2)nc2ccc(NC(=S)NCc3ccc4c(c3)OCO4)cc12`, the “hERG current change (%, negative = inhibition) at 10uM” value was -68.5%.
